The source of these data is PubChem BioAssay (NCATS).

Several values for one entry are separate records, joined by “and”; a condition that tells them apart may be missing. Equal entries are not always repeated. Records with an inconclusive call do not appear. Where a call stands in place of a potency, no number is given. Activity calls are given as the source filed them. Calls follow the shape of the dose curve; as a rule, active = well fitted cell-killing curve with a large enough effect; inconclusive = small, poorly fitted or top-dose-only effect; inactive = flat fitted curve, though single readings scatter.
Potency is read from the fitted curve at half-maximal effect.

A short description of the assay: qHTS of pediatric cancer cell lines to identify multiple opportunities for drug repurposing: Primary screen for BT-12 cells (AID 1347101). Also: nearly all actives have a fitted effect of over 25% in size. Conditions: BT-12 viability, CellTiter-Glo luminescence, 48 h; series mostly up to 57.3 µM. The source says:
Drug repurposing or repositioning has been offered as a strategy for drug development in oncology programs. This approach has special potential for childhood cancers and other rare or orphan diseases, where the expected return on new drug development has been a disincentive to pharmaceuticals.
In this project we exploit the poly-pharmacology of drugs to discover new indications via phenotypic screening of a panel of 19 well-characterized cell lines derived from solid tumors seen in children and adolescents. The goal is to identify approved drugs with previously unrecognized anticancer properties that has the potential to reveal new mechanisms and biological processes involved in carcinogenesis or drug resistance. We employed a titration-based paradigm (quantitative high-throughput screening or qHTS), where all compounds were tested at multiple concentrations for their effect on cell viability. Concentration-response curves (CRCs) were derived directly from the primary screen, and both potency and efficacy values were used to identify compounds with robust bioactivity profiles. We screened the NIH Chemical Genomics Center (NCGC) Pharmaceutical Collection (NPC) and Mechanism Interrogation Plate (MIPE) small molecule collections of approved and investigational compounds against these cell lines; and measured metabolically active cells after 48 hours of compound treatment as a proxy for cell viability.
Assay Submitter: Nathalia J. Martinez, National Center for Advancing Translational Sciences, National Institutes of Health, Rockville, MD, USA; email: natalia.martinez@nih.gov
[1] Shen, M et al. Quantitative high-throughput phenotypic screening of pediatric cancer cell lines identifies multiple opportunities for drug repurposing. Oncotarget 2017 Dec 19;9(4):4758-4772. PMID 29435139.
The cells were obtained from University of North Carolina (UNC), Pediatric Preclinical Testing Program (PPT), and Coriell Institute (CI).
qHTS cell viability assay:
Cells were assayed in growth media at a density of 500-1,000 cells/well. Five microliters of cells were dispensed into 1,536-well, white, solid-bottom, TC-treated plates (Greiner Bio One) using a multidrop dispenser and incubated at 37 degrees C, 5% CO2, under a humidified atmosphere for 5 hours. Twenty-three nanoliters of compounds and controls (neutral control DMSO or positive control bortezomib at final concentration of 2.3 µM) were subsequently transferred by Kalypsys pintool. For primary screens, the MIPE collection was tested at 11-point dilutions (final concentrations range from 0.78 nM to 46 µM) and the NPC collection at 8-point dilutions (final concentrations range from 0.59 nM to 46 µM). Compounds tested in follow-up screens were assayed at 11-point dilutions. Cells were incubated for 48 hours, followed by addition of 3 µL of CellTiter-Glo (Promega). After a 15 min incubation at room temperature, samples were analyzed for luminescence intensity using a ViewLux High-throughput CCD imager equipped with clear filters.
In general terms: qHTS replaces the single test concentration by a dilution series.
For `CC(C)C1CCC(C(=O)N[C@H](Cc2ccccc2)C(=O)O)CC1` (stereo not given in full), the Potency result was “inactive”.

Take `CC(=O)CC(c1ccccc1)c1c(O)c2ccccc2oc1=O` (stereo not given): the Potency result is “inactive”.

In the case of `O=C(O)c1cn(C2CC2)c2cc(N3CCNCC3)c(F)cc2c1=O`, the Potency entry was “inactive”.

As to `Nc1ccc(S(=O)(=O)Nc2ccccn2)cc1`, the Potency result is “inactive”.

On to `O=C(O)CSCC(=O)NC1CCSC1=O` (stereo not given), for which the Potency entry is “inactive”.

On to `Nc1nc(N)c2nc(CNc3ccc(C(=O)NC(CCC(=O)O)C(=O)O)cc3)cnc2n1` (stereo not given), for which the Potency was 0.0485 µM (active).

Turning to `CNS(=O)(=O)Cc1ccc2[nH]cc(CCN(C)C)c2c1`, the Potency result was “inactive”.

In the case of `CO[C@@]12[C@H](COC(N)=O)C3=C(C(=O)C(C)=C(N)C3=O)N1C[C@@H]1N[C@@H]12`, the Potency was 3.47 µM (active) and 3.06 µM (active).

For `CNNCc1ccc(C(=O)NC(C)C)cc1`, the Potency result was “inactive”.

As to `CC(=O)[C@H]1CC[C@H]2[C@@H]3CC=C4C[C@@H](O)CC[C@]4(C)[C@H]3CC[C@]12C`, the Potency result was “inactive”.

For `NC(=O)c1ccc2[nH]ccc2c1`, the Potency result is “inactive”.

Regarding `COC(c1ccccc1)(c1ccccc1)[C@H](Oc1nc(C)cc(C)n1)C(=O)O`, the Potency result was “inactive”.

As to `Cc1cc(NS(=O)(=O)c2ccc(N)cc2)no1`, the Potency result is “inactive”.

`Cn1nnc2c(C(N)=O)ncn2c1=O`: the Potency entry is “inactive”.

For `O=C(O)c1cc(=O)[nH]c(=O)[nH]1`, the Potency entry was “inactive”.

For `CCn1cc(C(=O)O)c(=O)c2cc(F)c(N3CCNCC3)cc21`, the Potency entry was “inactive”.

For the compound `CCN(C)C(=O)Oc1cccc([C@H](C)N(C)C)c1`, the Potency result is “inactive”.

Turning to `C[C@@H]1C[C@H]2[C@@H]3CCC4=CC(=O)C=C[C@]4(C)[C@@]3(Cl)[C@@H](O)C[C@]2(C)[C@@]1(OC(=O)c1ccco1)C(=O)CCl`, the Potency is 27.6 µM (active) and 9.68 µM (active).

Take `S=P(N1CC1)(N1CC1)N1CC1`: the Potency result was “inactive”.

Take `C[C@@H](NCCCc1cccc(C(F)(F)F)c1)c1cccc2ccccc12`: the Potency entry is “inactive”.

For `NC(N)=NC(N)=NCCc1ccccc1`, the Potency is 19.3 µM (active).

For `Cc1nnc(NS(=O)(=O)c2ccc(N)cc2)s1`, the Potency entry is “inactive”.

As to `Clc1ccccc1CN1CCc2sccc2C1`, the Potency is 1.93 µM (active).

Consider `O=C(O)c1cccnc1`, for which the Potency result is “inactive”.

With `OC(Cn1cncn1)(Cn1cncn1)c1ccc(F)cc1F`, the Potency entry is “inactive”.

On to `COCCCOc1cc(C[C@@H](C[C@H](N)[C@@H](O)C[C@H](C(=O)NCC(C)(C)C(N)=O)C(C)C)C(C)C)ccc1OC`, for which the Potency result was “inactive”.

As to `CC1=NN(c2ccccc2)C(=O)C1`, the Potency entry is “inactive”.

For the compound `CN(CCOc1ccc(CC2SC(=O)NC2=O)cc1)c1ccccn1` (stereo not given), the Potency entry was “inactive”.

Turning to `Nc1nc(=S)c2[nH]cnc2[nH]1`, the Potency is 8.71 µM (active) and 7.69 µM (active).

With `CCn1cc(C(=O)O)c(=O)c2cc(F)c(N3CCN(C)CC3)cc21`, the Potency entry is “inactive”.

On to `Cc1onc(-c2ccccc2Cl)c1C(=O)N[C@@H]1C(=O)N2[C@@H]1SC(C)(C)[C@@H]2C(=O)O`, for which the Potency result is “inactive”.

As for `CC(C)OC(=O)C(C(=O)OC(C)C)=C1SC=CS1`, the Potency result was “inactive”.

For the compound `COC(=O)Nc1nc2ccc(S(=O)c3ccccc3)cc2[nH]1` (stereo not given), the Potency was 2.46 µM (active).

For the compound `NC(=O)c1cccnc1`, the Potency entry is “inactive”.

Consider `CNC1CCCN(c2c(F)cc3c(=O)c(C(=O)O)cn(C4CC4)c3c2OC)C1` (stereo not given), for which the Potency result is “inactive”.

Take `O=C(N[C@H](CO)[C@H](O)c1ccc([N+](=O)[O-])cc1)C(Cl)Cl`: the Potency entry was “inactive”.

Turning to `CO[C@@H]1[C@@H](OC(N)=O)[C@@H](O)[C@H](Oc2ccc3c(O)c(NC(=O)c4ccc(O)c(CC=C(C)C)c4)c(=O)oc3c2C)OC1(C)C`, the Potency entry is “inactive”.

On to `CCCCc1oc2ccc(NS(C)(=O)=O)cc2c1C(=O)c1ccc(OCCCN(CCCC)CCCC)cc1`, for which the Potency was 19.3 µM (active) and 12.3 µM (active).

With `CN(C)CCc1c[nH]c2ccc(C[C@H]3COC(=O)N3)cc12`, the Potency entry was “inactive”.

Consider `NC1(c2ccc(-c3nc4ccn5c(=O)[nH]nc5c4cc3-c3ccccc3)cc2)CCC1`, for which the Potency was 21.7 µM (active) and 24.6 µM (active).
